Where a name gives a salt, the structure may show the parent alone. ± gives the standard deviation of the averaged measurements. Whole data set: some 1,900 compounds, median “normalised cell viability (NPI; 0 = phenylarsine oxide control, 1 = DMSO control)” near 1, cut for the lowest 2% near 0.039. Only a selection was taken, and the lowest values are over-represented in it overall.
Test system: NCI-H1944
Assay: normalised cell viability (NPI; 0 = phenylarsine oxide control, 1 = DMSO control) (fraction of DMSO control); NCI-H1944 is a non-small cell lung cancer line; higher = more viable cells (less compound toxicity)
Conditions: 6 days
[1] = glucocorticoid arm: hydrocortisone 2.75 uM co-treatment, compound 1 µM
[2] = glucocorticoid arm: hydrocortisone 2.75 uM co-treatment, compound 5 µM
[3] = glucocorticoid arm: hydrocortisone 2.75 uM pre-treated 2 days and continued, compound 1 µM
[4] = glucocorticoid arm: hydrocortisone 2.75 uM pre-treated 2 days and continued, compound 5 µM
[5] = glucocorticoid arm: vehicle, compound 1 µM
[6] = glucocorticoid arm: vehicle, compound 5 µM
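Also: CTB read-out in 384-well plates, triplicate wells, NPI normalised per plate against 1 µM phenylarsine oxide (0) and 0.1% DMSO (1) controls.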

| SMILES | normalised cell viability [1] | normalised cell viability [2] | normalised cell viability [3] | normalised cell viability [4] | normalised cell viability [5] | normalised cell viability [6] |
| --- | --- | --- | --- | --- | --- | --- |
| COC[C@H](NC(=O)c1cnc(C)s1)C(=O)N[C@@H](COC)C(=O)N[C@@H](Cc1ccccc1)C(=O)[C@@]1(C)CO1 [Oprozomib (ONX 0912)] | 0.208 ± 0.051 | 0.0253 ± 0.0081 | 0.7 ± 0.017 | 0.301 ± 0.021 | 0.0106 ± 0.0015 | 0.00109 ± 0.00065 |
| Nc1ccc(-c2ccc3ncc4ccc(=O)n(-c5cccc(C(F)(F)F)c5)c4c3c2)cn1 [Torin 2] | 0.175 ± 0.0021 | 0.171 ± 0.0032 | 0.267 ± 0.012 | 0.299 ± 0.0097 | 0.0254 ± 0.002 | 0.0207 ± 0.0023 |
| CCC(=O)N1CCN(c2ccc(-n3c(=O)ccc4cnc5ccc(-c6cnc7ccccc7c6)cc5c43)cc2C(F)(F)F)CC1 [Torin 1] | 0.4 ± 0.0087 | 0.383 ± 0.013 | 0.532 ± 0.018 | 0.518 ± 0.022 | 0.223 ± 0.023 | 0.286 ± 0.01 |
| O=C(O)[C@H]1C[C@H](C(=O)O)N1 (relative stereo) [trans-Azetidine-2,4-dicarboxylic acid] | 1.007 ± 0.0058 | 1.007 ± 0.0058 | 1.005 ± 0.0087 | 1.01 | 0.9843 ± 0.0025 | 0.9883 ± 0.0091 |
| CC(C)(C)c1cnc(CSc2cnc(NC(=O)C3CCNCC3)s2)o1 | 0.0382 ± 0.0034 | 0.036 ± 0.0061 | 0.148 ± 0.013 | 0.133 ± 0.018 | 0.00695 ± 0.0037 | 0.00933 ± 0.00035 |
| C=C(C)C(CC=C(C)C)CC12CC(CC=C(C)C)C(C)(C)C(CC=C(C)C)(C(=O)C(=C(O)c3ccc(O)c(O)c3)C1=O)C2=O (stereo unspecified) [Garcinol] | 1 ± 0.012 | 1.01 ± 0.013 | 0.992 ± 0.014 | 0.997 ± 0.027 | 1.007 ± 0.0052 | 1.001 ± 0.01 |
| O=[N+]([O-])c1ccc(-c2nc(-c3ccc(F)cc3)c(-c3ccncc3)[nH]2)cc1 | 0.976 ± 0.019 | 0.903 ± 0.014 | 0.9707 ± 0.008 | 0.865 ± 0.019 | 0.996 ± 0.004 | 0.962 ± 0.051 |
| N#C/C(=C/c1ccc(O)c(O)c1)C(=O)NCc1ccccc1 [Tyrphostin AG 490] | 1.01 ± 0.016 | 1.03 ± 0.015 | 0.999 ± 0.028 | 1 ± 0.014 | 1.02 ± 0.01 | 1.02 ± 0.01 |
| C[C@H](Cc1ccc(O)c(O)c1)[C@@H](C)Cc1ccc(O)c(O)c1 | 0.996 ± 0.013 | 1.02 ± 0.02 | 0.998 ± 0.013 | 1.04 ± 0.058 | 1.013 ± 0.0058 | 1.02 ± 0.011 |
| CO/N=C(\C(=O)N[C@@H]1C(=O)N2C(C(=O)O)=C(CSc3nc(=O)c(O)nn3C)CS[C@H]12)c1csc(N)n1 [Ceftriaxone sodium salt] | 0.985 ± 0.0052 | 0.995 ± 0.025 | 0.849 ± 0.22 | 0.992 ± 0.0057 | 0.964 ± 0.0069 | 0.9743 ± 0.006 |
| Oc1ccc2ccccc2c1SSc1c(O)ccc2ccccc12 | 1.03 ± 0.01 | 1.08 ± 0.021 | 1.017 ± 0.0058 | 1.01 ± 0.028 | 1.013 ± 0.0058 | 1.04 ± 0.01 |
| CNc1nc(Nc2cnn(C3CCN(C4COC4)CC3F)c2Cl)ncc1C(F)(F)F (stereo unspecified) | 1.02 ± 0.01 | 1.05 ± 0.023 | 1.04 ± 0.01 | 1.05 ± 0.01 | 1.007 ± 0.0058 | 1.007 ± 0.0058 |
| Cc1[nH]nc2ccc(-c3cncc(OC[C@@H](N)Cc4ccccc4)c3)cc12 | 0.452 ± 0.007 | 0.0555 ± 0.0049 | 0.792 ± 0.022 | 0.129 ± 0.0089 | 0.1 ± 0.012 | 0.0136 ± 0.0021 |
| C#Cc1ccc2c(c1)C(=O)N(C)Cc1c(C(=O)OCCCOC(=O)c3ncn4c3CN(C)C(=O)c3cc(C#C)ccc3-4)ncn1-2 [Xli 093 hydrate] | 0.999 ± 0.011 | 1.01 ± 0.015 | 1 ± 0.013 | 1.01 | 0.99 ± 0.01 | 0.9967 ± 0.0015 |
| CCN1CCN(Cc2ccc(-c3cc4c(N[C@H](C)c5ccccc5)ncnc4[nH]3)cc2)CC1 | 0.812 ± 0.041 | 0.693 ± 0.043 | 0.885 ± 0.014 | 0.752 ± 0.047 | 0.8103 ± 0.0047 | 0.6 ± 0.016 |
| COc1cc(CC(=O)O)ccc1O [4-Hydroxy-3-methoxyphenylacetic acid] | 1.007 ± 0.0058 | 1.01 ± 0.014 | 1.01 ± 0.01 | 1.02 | 1.01 ± 0.01 | 1.01 |
| COc1cc(OC)c(/C=C/S(=O)(=O)Cc2ccc(OC)c(NCC(=O)O)c2)c(OC)c1 | 0.307 ± 0.021 | 0.261 ± 0.026 | 0.572 ± 0.03 | 0.572 ± 0.051 | 0.0447 ± 0.0079 | 0.0341 ± 0.0062 |
| Cc1c(F)ccc(C(=O)Nc2cc([N+](=O)[O-])ccc2N2CCN(C)CC2)c1Cl | 1.03 ± 0.011 | 0.987 ± 0.02 | 1.027 ± 0.0058 | 1 ± 0.013 | 0.9957 ± 0.0075 | 0.9963 ± 0.0047 |
| O=C(O)[C@H]1NCCC[C@H]1C(=O)O (relative stereo) [cis-Piperidine-2,3-dicarboxylic acid] | 1 ± 0.016 | 1 ± 0.022 | 1 ± 0.018 | 0.973 ± 0.0087 | 0.987 ± 0.0092 | 0.9887 ± 0.005 |
| CSC(=N)NCCC[C@H](N)C(=O)O [S-Methyl-L-thiocitrulline acetate] | 1.003 ± 0.0058 | 0.984 ± 0.028 | 1.01 ± 0.01 | 0.989 ± 0.018 | 0.9847 ± 0.0051 | 0.994 ± 0.014 |
| Nc1ccn([C@@H]2O[C@H](CO)[C@@H](O)[C@@H]2O)c(=O)n1 [Cytosine-1-beta-D-arabinofuranoside hydrochloride] | 0.352 ± 0.026 | 0.163 ± 0.022 | 1.03 ± 0.017 | 0.802 ± 0.22 | 0.0913 ± 0.011 | 0.0638 ± 0.0066 |
| Nc1ccn([C@@H]2O[C@H](CO)[C@@H](O)C2(F)F)c(=O)n1 [Gemcitabine hydrochloride; Gemcitabine HCl] | 0.202 ± 0.0062 | 1.04 ± 0.015 | 0.422 ± 0.044 | 1.03 | 0.0536 ± 0.0027 | 1.013 ± 0.0058 |
| Nc1ncn([C@@H]2O[C@H](CO)[C@@H](O)[C@H]2O)c(=O)n1 [Azacitidine] | 1.03 | 1.11 ± 0.025 | 1 ± 0.037 | 0.952 ± 0.24 | 0.976 ± 0.011 | 0.903 ± 0.017 |
| Nc1ncn([C@@H]2O[C@H](CO)[C@@H](O)[C@H]2O)c(=O)n1 [Azacitidine; 5-azacytidine] | 1.04 ± 0.026 | 1.11 ± 0.015 | 1.04 ± 0.01 | 1.1 ± 0.021 | 0.98 ± 0.017 | 0.766 ± 0.025 |
| Nc1ncn([C@@H]2O[C@H](CO)[C@@H](O)[C@H]2O)c(=O)n1 [5-azacytidine] | 1.006 ± 0.0063 | 1.03 | 1.01 ± 0.018 | 1.08 ± 0.014 | 0.972 ± 0.015 | 0.8937 ± 0.006 |
| Nc1ccn([C@@H]2O[C@H](CO)[C@@H](O)[C@@H]2O)c(=O)n1 | 0.178 ± 0.001 | 0.115 ± 0.0035 | 0.91 ± 0.011 | 0.31 ± 0.04 | 0.0325 ± 0.0032 | 0.0276 ± 0.0059 |

Source: the supplement of paper PMC8285479
